Rows were chosen to be rich in hits. Some 1.5% of all compounds tested hit in one or more screens of this group.
TLR4-MyD88 BLA: inhibitors of TLR4-MyD88 association in cells, primary screen, cell-based, HeLa CL3-4, BLA complementation, FRET ratio | actives 0.18% (n = 200,000) | HeLa CL3-4 TLR4/MyD88 BLA complementation | inhibition, % at 8.4 µM; in the data active means inhibition above about 25%;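 further: 0% = vehicle and 100% = reference inhibitor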
NOD2 RIPK2 PPI: NOD2-RIPK2 binding disruptors in cells, primary screen, fluorescence, CHO cells, BLA complementation; CCF4 ratio; inhibition, % at 4.98 µM; actives 0.38% (n = 360,000); in the data active means inhibition above about 21%;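 further: 0% = vehicle only and 100% = reference blocker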
Target sequence (O43353 whole entry, looked up): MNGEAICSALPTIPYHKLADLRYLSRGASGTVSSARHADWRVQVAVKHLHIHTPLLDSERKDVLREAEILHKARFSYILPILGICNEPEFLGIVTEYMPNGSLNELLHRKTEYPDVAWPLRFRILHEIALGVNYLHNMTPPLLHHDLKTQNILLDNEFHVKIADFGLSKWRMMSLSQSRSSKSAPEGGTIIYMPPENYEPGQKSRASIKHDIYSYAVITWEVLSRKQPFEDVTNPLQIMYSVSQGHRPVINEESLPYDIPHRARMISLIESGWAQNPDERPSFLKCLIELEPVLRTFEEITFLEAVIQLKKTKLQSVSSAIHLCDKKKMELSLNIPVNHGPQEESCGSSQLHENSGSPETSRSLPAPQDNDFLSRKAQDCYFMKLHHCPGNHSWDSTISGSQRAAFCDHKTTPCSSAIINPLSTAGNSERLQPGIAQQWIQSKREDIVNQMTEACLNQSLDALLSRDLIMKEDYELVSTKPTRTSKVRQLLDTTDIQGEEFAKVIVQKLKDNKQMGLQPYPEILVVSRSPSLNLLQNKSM
Myeloid diff 2: induction of myeloid progenitor differentiation, primary screen, cell-based, flow cytometry, MLPCN library. ER-HoxA9 myeloid progenitors, lysozyme-GFP differentiation. actives 1% (n = 360,000). AID 624256, 2012. calls only at 10 µM;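 active means normalized GFP-positive differentiation at or above the plate's own cutoff, the solvent-only control mean plus 3 SD; inconclusive means no clear call, values can overlap the other calls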;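 further: cells exposed to compound for four days before flow analysis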
TLR9-MyD88 inh: inhibitors of TLR9-MyD88 association in cells, primary screen, cell-based, CHO, BLA complementation, fluorescence | AID 504734, 2011 | actives 0.21% (n = 340,000) | inhibition, % at 4.98 µM | CCF4 FRET ratio;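 active means inhibition above the mean over all tested compounds plus 3 SD, cut at about 21% in these data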;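 further: 0% = DMSO only wells and 100% = clavulanate BLA inhibitor control wells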
NOD2 RIPK2 conf: NOD2-RIPK2 binding disruptors, retest, confirmation, fluorescence, CHO cells, BLA complementation, triplicate; shares compounds with NOD2 RIPK2 PPI; CCF4 FRET; inhibition, % at 4.98 µM; actives 70% (n = 1,200);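 active means mean inhibition across replicates above a set limit taken from the earlier primary screen, cut at about 21% in these data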;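 further: 0% = DMSO-only wells and the high end = clavulanate BLA-blocked wells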
BLA counter: NOD2-RIPK2 counterscreen BLA reporter activity. AID 624371. CHO BLA reporter, CCF4 FRET ratio. inhibition, % at 4.98 µM. actives 57% (n = 1,200). shares compounds with NOD2 RIPK2 PPI;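 active means mean inhibition above the low-control mean inhibition plus three low-control SD, cut at about 11% in these data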;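 further: 0% = DMSO only wells and 100% = clavulanate high control wells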
Numbers without * were called inactive; i = inactive; ? = inconclusive; . = not tested or not shown; + = active, no number.

SMILES	TLR4-MyD88 BLA	NOD2 RIPK2 PPI	Myeloid diff 2	TLR9-MyD88 inh	NOD2 RIPK2 conf	BLA counter
CCCCCNC(=O)C(c1ccc(OC)cc1)n1c(=O)c(-c2cc3ccccc3[nH]2)nc2ccccc21 (stereo not given)	.	43.6*	i	.	38.8*	62.4*
N#Cc1cnn2c(=O)[nH]cnc12	.	-0.1	i	1.0	.	.
CC(OC(=O)c1ccc(S(C)(=O)=O)c([N+](=O)[O-])c1)C(=O)NC1C2CC3CC(C2)CC1C3 (stereo not given)	.	25.0*	?	.	65.1*	7.5
CCCOc1ccc(NC(=O)C2CC(=O)N/C(=N/N=C(C)/C=C/c3ccc(N(C)C)cc3)S2)cc1 (stereo not given)	12.8	22.2*	i	9.7	18.7	25.6*
Cn1cc([C@]2(O)C(=O)Nc3ccc(OC(F)(F)F)cc32)c2ccccc21	.	-2.8	i	.	.	.
O=[N+]([O-])c1ccc(NN=Cc2ccccc2O)nc1	.	19.4	?	14.5	.	.
COCCCn1c(SCC(=O)OC2CCCCC2)nnc1-c1ccco1	-1.2	-3.9	i	4.6	.	.
CN1OC[C@@H]2CN(Cc3cc(Cl)cc(Cl)c3)[C@H](c3cccc(-c4ccc(C#N)cc4)c3)C[C@@H]21	.	-1.7	i	8.4	.	.
CN(C)c1ccc(/C=C/C(=O)c2ccc3c(c2)OCO3)cc1	.	54.9*	i	18.9	48.1*	54.6*
CCOC(=O)c1[nH]c2ccc(Cl)cc2c1NC(=O)/C=C/c1ccc2c(c1)OCO2	-1.2	1.7	i	-5.8	.	.
O=[N+]([O-])c1ccc(C=NNc2ccccc2)cc1	.	5.4	i	15.8	.	.
COc1ccc(C2C(C(=O)NCCCN3CCOCC3)c3ccccc3C(=O)N2c2ccc(OC)cc2)cc1 (stereo not given)	-12.1	23.6*	i	1.2	3.7	-2.9
CCCCCNC(=O)C(c1ccnc2ccccc12)n1c(=O)c(-c2cc3ccccc3[nH]2)nc2ccccc21 (stereo not given)	.	51.1*	i	.	46.3*	66.8*
Cc1c(C(=O)Nc2ccccc2)c2ccc(C(F)(F)F)cc2n1O	.	34.2*	i	.	28.3*	10.0
Cc1ccc(C2C=C(c3ccccc3OC(F)F)Nc3ncnn32)cc1 (stereo not given)	17.3	29.9*	i	16.4	26.6*	30.6*
CCCCCCCCN1C(=O)[C@H](CC(=O)N2CCN(C(=O)c3ccco3)CC2)C[C@@]2(C(=O)OC)CCCCC=C12	.	13.0	i	.	.	.
CC(C)(C)NC(=O)C(c1ccc(C(F)(F)F)cc1)n1c(=O)c(-c2cc3ccccc3[nH]2)nc2ccccc21 (stereo not given)	.	45.4*	i	.	41.4*	66.0*
NC(c1csc(Nc2ncccn2)n1)c1ccccc1Cl (stereo not given)	.	-12.2	i	.	.	.
OC[C@@H]1[C@@H](c2ccc(F)cc2)C(c2cccc(Cl)c2)=NN1c1ccccc1	.	29.4*	i	1.8	29.5*	53.7*
CNc1ncnc2c1ncn2[C@H]1CN(Cc2ccc3c(c2)OCO3)C[C@@H](CO)O1	.	5.7	i	.	.	.
CC(C)(C)OC(=O)n1cccc1/C=C1\c2ccccc2C(=O)N1c1ccccc1	.	40.7*	i	-2.4	5.8	5.4
CN1CCc2c(sc3c2C(=O)NC(c2ccco2)N3)C1 (stereo not given)	-10.5	2.8	i	-0.4	.	.
CC(=O)Nc1c(Cl)cnn(-c2ccccc2)c1=O	.	21.5*	i	.	7.4	-3.6
Cc1ccc2cc(CN(CCO)Cc3nnnn3Cc3ccc(F)cc3)c(=O)[nH]c2c1	-1.5	0.3	i	-5.7	.	.
COc1ccc(NC(=O)Nn2cnnc2)cc1OC	.	0.9	i	-1.8	.	.
SMILES	TLR4-MyD88 BLA	NOD2 RIPK2 PPI	Myeloid diff 2	TLR9-MyD88 inh	NOD2 RIPK2 conf	BLA counter
COc1cc(OC)c(C#N)c(S(=O)(=O)Cc2ccccc2)c1	-7.4	-2.3	i	8.1	.	.
N#Cc1sc2nc(C3CC3)cc(-c3ccc(Cl)cc3)c2c1N	12.6	27.9*	i	14.3	19.1	25.0*
CC(=O)Nc1ccc(NC(=O)c2cc(-c3ccc(F)cc3C)n[nH]2)cc1	.	28.3*	i	.	-21.1	-7.5
O=C1N/C(=C/c2ccc(N3CCOCC3)o2)C(=O)N1c1ccccc1	2.0	39.8*	?	9.0	4.7	5.4
Cc1ccc(S(=O)(=O)CCC(=O)c2cccc([N+](=O)[O-])c2)cc1	.	22.4*	i	-10.9	38.5*	1.4
CCOC(=O)C1=C[C@@H](C(C)C)N(S(=O)(=O)c2ccc(C)cc2)[C@H]1c1ccc(C(F)(F)F)cc1	.	-4.2	i	.	.	.
FC(F)(F)c1ccccc1-c1ccc2nncn2c1	.	23.1*	i	.	-5.8	0.5
CC(C)(C)NC(=O)C(c1cccc2ccccc12)n1c(=O)c(-c2cc3ccccc3[nH]2)nc2ccccc21 (stereo not given)	.	39.6*	i	.	33.6*	61.5*
O=[N+]([O-])/C=C/c1cn(Cc2ccc(Cl)cc2)c2ccccc12	-3.3	21.1*	i	2.0	37.6*	10.0
CC(=O)Nc1ccc(N2C(=O)c3cccc4c(O)ccc(c34)C2=O)cc1	.	26.9*	i	17.1	24.7*	28.2*
NNc1nc2ccc(F)cc2s1	-6.5	29.9*	i	6.7	-4.6	-4.0
O=C(O)CSc1cc(C(=O)c2cc(F)ccc2O)cn2c(=O)c3c(-c4ccccc4)csc3nc12	.	-4.5	i	5.0	.	.
COc1cc2ccc(C=O)cc2cc1OC	.	-0.5	i	-13.4	.	.
COC(=O)c1cccc(-n2sc3ccccc3c2=O)c1	.	40.4*	i	12.5	36.4*	13.3*
COc1ccc(C(C(=O)NC(C)(C)C)n2c(=O)c(-c3ccccc3)nc3ccccc32)cc1 (stereo not given)	.	-3.1	i	.	.	.
CCOC(=O)/C=c1/s/c(=C/c2ccc3cc(OC)ccc3c2)c(=O)n1CC(=O)NCc1ccc2c(c1)OCO2	.	25.0*	i	-4.2	44.1*	53.1*
COc1ccccc1-c1cc(C(F)(F)F)nc(S(C)(=O)=O)n1	20.0	24.9*	i	26.2*	41.0*	6.5
CN1CCN(Cc2c(O)c(Cl)cc3c(-c4ccccc4)cc(=O)oc23)CC1	4.9	21.2*	i	5.5	21.4*	24.1*
COCC(C)OC(=O)C(C#N)c1nc2ccccc2nc1N1CCN(Cc2ccccc2)CC1 (stereo not given)	5.0	1.3	i	-1.1	.	.
OC(c1ccccc1)(c1nc(-c2ccccc2)cs1)C(F)(F)F (stereo not given)	.	0.8	i	.	.	.
CCn1cc(C(=O)O)c(=O)c2cc(F)c(N3CCN(C(=S)NC(=O)c4ccc(F)cc4)CC3)cc21	.	-1.2	i	1.4	.	.
C=CCNc1ncnc2c1ncn2[C@H]1CN(Cc2cc(OC)c(OC)c(OC)c2)C[C@@H](CO)O1	.	-8.8	i	.	.	.
COc1ccc(C(=O)/C=C/C(=O)N(CC(=O)NC2CCCCC2)Cc2cccs2)c(O)c1	23.7	74.4*	i	18.3	85.0*	17.2*

Bioassay records: PubChem, several laboratories
